In PubChem BioAssay (Tox21):
Records with an inconclusive call do not appear. Calls of active or inactive are those of the source. The call rests on the fitted dose curve; in most records, active means well fitted curve in the direction sought with a large enough effect in the repeat runs; inconclusive means weak or mixed curves; inactive means no such curve, though single readings can be large; an effect the other way counts as inactive or inconclusive.

Tests used:
[1] = qHTS assay for identifying genotoxic compounds that show differential cytotoxicity against isogenic chicken DT40 cell lines with known DNA damage response pathways - wild type cell line (AID 743012); conditions: DT40 wild type chicken cells viability, CellTiter-Glo, 40 h; series mostly up to 68.4 µM; further: nearly all actives have a fitted effect of over 60% in size
How it was run: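 Using parental DT40 (300 cells/well), compounds delivered in DMSO incubate 40 h at 37 C/5% CO2. CellTiter-Glo reagent then stands 30 min at room temperature, and luminescence gives cell viability.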

[2] = qHTS assay for identifying genotoxic compounds that show differential cytotoxicity against isogenic chicken DT40 cell lines with known DNA damage response pathways - Rev3 mutant cell line (AID 743014); conditions: chicken DT40 Rev3-/- viability, CellTiter-Glo, 40 h; series mostly up to 68.4 µM; further: nearly all actives have a fitted effect of over 55% in size
[3] = qHTS assay for identifying genotoxic compounds that show differential cytotoxicity against isogenic chicken DT40 cell lines with known DNA damage response pathways - Rad54/Ku70 mutant cell line (AID 743015); conditions: DT40 Rad54/Ku70 mutant viability, CellTiter-Glo, 40 h; series mostly up to 66.8 µM; further: nearly all actives have a fitted effect of over 60% in size

Measured: Potency
Potency means the concentration at half of the fitted maximal effect.

COC(=O)[C@]12CCC(C)(C)C[C@H]1[C@H]1C(=O)C=C3[C@@]4(C)C=C(C#N)C(=O)C(C)(C)[C@@H]4CC[C@@]3(C)[C@]1(C)CC2
active: [1] 596 nM | [2] 841 nM | [3] 596 nM
